Records with an inconclusive call do not appear. A number with no mark means an inactive call. Calls of active or inactive are those of the source. Calls follow the shape of the dose curve; as a rule, active = well fitted inhibition curve with a large enough effect; inconclusive = small, poorly fitted or top-dose-only effect; inactive = no such curve, though single readings can be large or run the other way. Non-standard residues stand in square brackets, D forms with d. Residues, ends and D or L forms follow the SMILES beside them.
Experiment: BET inhibitor-based combinations targeting novel dependencies in MECOM-rearranged (r) AML: MV-4-11 cell line (AID 2202233); also: nearly all actives have a fitted effect of over 45% in size;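 as to viability, % of control: plate controls were DMSO for no effect and blank wells for full effect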
Details: MV-4-11 AML viability, CellTiter-Glo luminescence, 48 h; series mostly up to 46 µM
Outline: (§1)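 Normalized to DMSO and empty-well controls, the luminescence data from CellTiter-Glo after 48 hr drug exposure were fitted across 11 concentrations. Reported metrics are area under the dose-response curve and its Z-transformed form.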
Potency is read from the fitted curve at half-maximal effect.

| Structure (SMILES) | Potency | viability, % of control |
| --- | --- | --- |
| CO[C@H]1/C=C\C=C(\C)C(=O)NC2=CC(=O)C(NCCN(C)C)=C(C[C@@H](C)C[C@H](OC)[C@H](O)[C@@H](C)/C=C(/C)[C@@H]1OC(N)=O)C2=O | 29.5 nM (active) |  |
| CC(C)(S)[C@@H](N)C(=O)O |  | 125% [at 5.12 µM] |
| Cc1nc2ccc(CN(C)c3ccc(C(=O)N[C@@H](CCC(=O)O)C(=O)O)s3)cc2c(=O)[nH]1 | 46.8 nM (active) |  |
| C[C@]12CCC3[C@@H](CC[C@H]4NC(=O)C=C[C@]34C)[C@@H]1CC[C@@H]2C(=O)Nc1cc(C(F)(F)F)ccc1C(F)(F)F (some centres not stated) | inactive |  |
| CCCS(=O)(=O)c1nc(NC2CC2)cc(-c2ccc3c(ccn3C3CC(C)(C)NC(C)(C)C3)c2)n1 | 2480 nM (active) |  |
| CCCc1nc(C)c2c(=O)[nH]c(-c3cc(S(=O)(=O)N4CCN(CC)CC4)ccc3OCC)nn12 | inactive |  |
| CC1(C)O[C@@H]2C[C@H]3[C@@H]4C[C@H](F)C5=CC(=O)C=C[C@]5(C)[C@H]4[C@@H](O)C[C@]3(C)[C@]2(C(=O)CO)O1 | inactive |  |

Experiment: BET inhibitor-based combinations targeting novel dependencies in MECOM-rearranged (r) AML: HNT-34 cell line (AID 2202234); also: nearly all actives have a fitted effect of over 35% in size;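 as to viability (% of control): plate controls were vehicle wells for no effect and cell-free wells for full effect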
Details: HNT-34 AML viability, CellTiter-Glo luminescence, 48 h; series mostly up to 46 µM
Outline: as §1

| Structure (SMILES) | Potency | viability (% of control) |
| --- | --- | --- |
| COC1CCC(N2C(=O)CNc3ncc(-c4ccc(C(C)(C)O)nc4)nc32)CC1 (configuration not stated) | 2.35 µM (active) |  |
| N[C@@H]1CN(c2c(F)cc3c(=O)c(C(=O)O)cn([C@@H]4C[C@@H]4F)c3c2Cl)CC12CC2 | inactive |  |
| C[C@H]1O[C@H](O[C@H]2[C@H](O)[C@@H](O)[C@@H](O[C@H]3[C@H](O)[C@@H](O)C(O)O[C@@H]3CO)O[C@@H]2CO)[C@H](O)[C@@H](O)[C@@H]1N[C@H]1C=C(CO)[C@@H](O)[C@H](O)[C@H]1O (some centres not stated) | inactive |  |
| CC(C)C[C@@H]1NC(=O)[C@@H](C(C)C)NC(=O)[C@@H]2CCCN2C(=O)[C@@H](CC(=O)O)NC(=O)[C@@H](Cc2c[nH]c3ccccc23)NC1=O (cyclo(L[dW][dD]P[dV])) | inactive |  |
| Cc1cnc(NC(=O)c2cc(Oc3cnc(C(=O)N(C)C)nc3)c3cc(C)oc3c2)cn1 | inactive |  |
| CC(C)(CO)n1cc(C(=O)c2cncc(NC(=O)Cc3ccc(Cl)cn3)c2)c2cnc(N)nc21 | inactive |  |
| CN1CCC(c2c(O)cc(O)c3c(=O)cc(-c4ccccc4Cl)oc23)C1CO (configuration not stated) | 0.833 µM (active) |  |
| CN[C@@H]1[C@@H](O)[C@@H](O[C@@H]2[C@@H](O)[C@H](O[C@H]3O[C@H](CN)[C@@H](O)[C@H](O)[C@H]3O)[C@@H](N)C[C@H]2NC(=O)C(O)CN)OC[C@]1(C)O (some centres not stated) | inactive |  |
| CCCCCCCOc1ccc(CCC(N)(CO)CO)cc1C(F)(F)F | 14.8 µM (active) |  |
| O=C(O)CNC(=O)c1nc(Cl)c2ccccc2c1O | inactive |  |
| CCOc1ccc(-n2c([C@@H](C)N(Cc3cccnc3)C(=O)Cc3ccc(F)c(C(F)(F)F)c3)nc3ncccc3c2=O)cc1 | inactive |  |
| COc1cccc2c1C(=O)c1c(O)c3c(c(O)c1C2=O)C[C@@](O)(/C(CO)=N/NC(=O)CCCCCN1C(=O)C=CC1=O)C[C@@H]3O[C@H]1C[C@H](N)[C@H](O)[C@H](C)O1 | 0.934 µM (active) |  |
| Cc1ccc(-n2[nH]c(C)c(N=Nc3cccc(-c4cccc(C(=O)O)c4)c3O)c2=O)cc1C | inactive |  |
| C[C@]12CC[C@H](O)CC1=CC[C@@H]1[C@@H]2CC[C@]2(C)C(c3cccnc3)=CC[C@@H]12 | inactive |  |
| CCCNC(=O)c1cn2ncnc(Nc3cc(C(=O)NC4CC4)ccc3C)c2c1C | inactive |  |
| CCOCOC[C@H](C[C@H](C)C(=O)NO)NC(=O)c1ccc(Oc2ccccc2)cc1 | 26.3 µM (active) |  |
| COc1cc(/C=C/C(=O)CC(=O)/C=C/c2ccc(O)c(OC)c2)ccc1O | 14.8 µM (active) |  |
| COc1ccc(N2C(=O)N(c3c(C)cccc3Cl)Cc3cnc(Nc4ccc(C5CCN(C)CC5)cc4OC)nc32)nc1 | 1.66 µM (active) |  |
| COc1cc(Nc2cnc(C#N)c(O[C@H](C)CN(C)C)n2)ncc1-c1cnn(C)c1 | 2.95 µM (active) |  |
| CNC1CCCN(c2c(F)cc3c(=O)c(C(=O)O)cn(C4CC4)c3c2OC)C1 (configuration not stated) | inactive |  |

| Structure (SMILES) | Potency | viability (% of control) |
| --- | --- | --- |
| CN(C)C(=O)COC(=O)Cc1ccc(OC(=O)c2ccc(N=C(N)N)cc2)cc1 | inactive |  |
| OC1CCC([C@H](O)C[C@H]2c3c(F)cccc3-c3cncn32)CC1 (some centres not stated) | inactive |  |
| COc1nnc2ccc(N3CCC(c4ccc(OCCN5CCN(C)C(=O)[C@H]5C)cc4)CC3)nn12 | 0.105 µM (active) |  |
| CC[C@@]1(O)C(=O)OCc2c1cc1n(c2=O)Cc2c-1nc1ccccc1c2CCNC(C)C | 0.0037 µM (active) |  |
| C/C(=N\NC(=S)N1CCC1)c1ccccn1 | 0.0372 µM (active) |  |
| O=C(O)CCNc1cc(N2CCc3ccccc3CC2)nc(-c2cccnc2)n1 | inactive |  |
| C[C@@H](OC[C@@]1(c2ccccc2)CC[C@]2(CCC(=O)N2)CN1)c1cc(C(F)(F)F)cc(C(F)(F)F)c1 | 18.6 µM (active) |  |
| CNCCCOc1cc(F)c(-c2c(Cl)nc3ncnn3c2N[C@@H](C)C(F)(F)F)c(F)c1 | 0.0742 µM (active) |  |
| CC(=O)c1cc2c(o1)C(=O)c1ccccc1C2=O | 2.35 µM (active) |  |
| COc1cc(N2CCN(C)CC2)ccc1Nc1ncc2c(n1)N(C)c1ccccc1C(=O)N2C | 16.6 µM (active) |  |
| CC(C)(C)NC(=O)c1cncn1C1CCN(c2ccc(-c3nnc(C(F)(F)F)o3)cn2)CC1 | 4.68 µM (active) |  |
| O=[N+]([O-])c1ccc(O)c2ncccc12 | 7.42 µM (active) |  |
| COc1cc([C@@H]2c3cc4c(cc3[C@@H](O[C@@H]3O[C@@H]5CO[C@@H](c6cccs6)O[C@H]5[C@H](O)[C@H]3O)[C@H]3COC(=O)[C@H]23)OCO4)cc(OC)c1O | 0.235 µM (active) |  |
| CO[C@H]1/C=C\C=C(\C)C(=O)NC2=CC(=O)C(NCCN(C)C)=C(C[C@@H](C)C[C@H](OC)[C@H](O)[C@@H](C)/C=C(/C)[C@@H]1OC(N)=O)C2=O | 0.417 µM (active) |  |
| CC(C)(S)[C@@H](N)C(=O)O |  | 108% [at 5.12 µM] |
| Cc1nc2ccc(CN(C)c3ccc(C(=O)N[C@@H](CCC(=O)O)C(=O)O)s3)cc2c(=O)[nH]1 | inactive |  |
| C[C@]12CCC3[C@@H](CC[C@H]4NC(=O)C=C[C@]34C)[C@@H]1CC[C@@H]2C(=O)Nc1cc(C(F)(F)F)ccc1C(F)(F)F (some centres not stated) | inactive |  |
| CCCS(=O)(=O)c1nc(NC2CC2)cc(-c2ccc3c(ccn3C3CC(C)(C)NC(C)(C)C3)c2)n1 | 3.12 µM (active) |  |
| CCCc1nc(C)c2c(=O)[nH]c(-c3cc(S(=O)(=O)N4CCN(CC)CC4)ccc3OCC)nn12 | inactive |  |
| CC1(C)O[C@@H]2C[C@H]3[C@@H]4C[C@H](F)C5=CC(=O)C=C[C@]5(C)[C@H]4[C@@H](O)C[C@]3(C)[C@]2(C(=O)CO)O1 | inactive |  |

— PubChem BioAssay (NCATS)
